Measured values as given in ChEMBL document CHEMBL1201862, “PubChem BioAssay data set” (2004).
The whole screen tested about 400,000 compounds, of which about 2,100 (0.53%) were called active. Not shown: some 14% with an inconclusive outcome. The sample holds actives, similar compounds and a random draw of the others, so the mix is not that of the screen. How the calls were made is not given here.

Target: Ataxin-2 (Homo sapiens) (UniProt Q99700)
Test: qHTS for Inhibitors of ATXN expression.
Type: functional

Sequence of Ataxin-2 (Homo sapiens) (Q99700 whole entry): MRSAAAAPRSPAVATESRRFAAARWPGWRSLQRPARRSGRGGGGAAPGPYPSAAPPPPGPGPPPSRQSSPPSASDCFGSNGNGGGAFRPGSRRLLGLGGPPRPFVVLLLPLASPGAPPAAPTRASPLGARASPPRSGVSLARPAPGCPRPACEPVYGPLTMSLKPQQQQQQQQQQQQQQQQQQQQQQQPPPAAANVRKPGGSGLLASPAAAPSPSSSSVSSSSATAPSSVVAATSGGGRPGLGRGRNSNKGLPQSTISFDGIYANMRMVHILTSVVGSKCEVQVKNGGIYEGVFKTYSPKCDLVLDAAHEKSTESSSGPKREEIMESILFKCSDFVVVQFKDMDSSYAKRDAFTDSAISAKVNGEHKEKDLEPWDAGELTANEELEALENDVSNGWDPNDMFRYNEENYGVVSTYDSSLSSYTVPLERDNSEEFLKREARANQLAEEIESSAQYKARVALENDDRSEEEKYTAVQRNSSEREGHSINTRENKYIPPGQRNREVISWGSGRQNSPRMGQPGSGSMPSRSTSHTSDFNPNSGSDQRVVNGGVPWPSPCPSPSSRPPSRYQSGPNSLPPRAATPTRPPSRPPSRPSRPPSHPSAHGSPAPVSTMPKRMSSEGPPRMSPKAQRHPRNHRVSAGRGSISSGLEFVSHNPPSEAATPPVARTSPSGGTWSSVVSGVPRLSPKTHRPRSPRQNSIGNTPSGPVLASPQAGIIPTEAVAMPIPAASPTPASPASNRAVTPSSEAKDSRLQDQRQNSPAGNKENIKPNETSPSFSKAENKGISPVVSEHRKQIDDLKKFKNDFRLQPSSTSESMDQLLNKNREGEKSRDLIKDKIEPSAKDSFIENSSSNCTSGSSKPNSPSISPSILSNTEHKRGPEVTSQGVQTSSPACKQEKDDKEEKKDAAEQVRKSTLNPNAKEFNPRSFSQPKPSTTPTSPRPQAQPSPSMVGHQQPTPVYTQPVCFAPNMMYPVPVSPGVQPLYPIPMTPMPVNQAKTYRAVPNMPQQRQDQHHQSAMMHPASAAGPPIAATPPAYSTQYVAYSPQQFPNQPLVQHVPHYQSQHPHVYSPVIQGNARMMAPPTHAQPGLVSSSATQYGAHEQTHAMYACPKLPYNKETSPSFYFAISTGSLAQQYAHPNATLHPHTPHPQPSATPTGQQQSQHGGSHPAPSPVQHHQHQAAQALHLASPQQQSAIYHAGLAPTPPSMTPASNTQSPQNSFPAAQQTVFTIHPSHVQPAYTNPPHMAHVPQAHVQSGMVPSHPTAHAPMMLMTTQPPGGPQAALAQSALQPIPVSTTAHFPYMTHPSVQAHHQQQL

Row | Compound | Potency
1 | Cc1onc(-c2c(Cl)cccc2Cl)c1C(=O)NNC(=O)c1c(-c2c(Cl)cccc2Cl)noc1C | inactive
2 | CC(C)c1ccc(O)c(C(=O)c2cnn(-c3ccccc3)c2)c1 | inactive
3 | COCCNC(=O)c1cc2c(=O)n3cccc(C)c3nc2n(Cc2ccncc2)c1=N | inactive
4 | COc1ccc(C(CCN2CCCC(C)C2)c2c(OC)cc(OC)c3c(-c4ccccc4)cc(=O)oc23)cc1 (configuration not stated) | 31.6 µM (active)
5 | CCOc1cccc2sc(NN)nc12 | inactive
6 | COCCn1c(SCC(=O)NCc2ccc(OC)c(OC)c2)nc2ccccc21 | inactive
7 | COc1ccc2nc(-c3ccco3)c(-c3ccco3)nc2c1 | inactive
8 | CC(=O)OCCn1c2nc(=O)[nH]c(=O)c-2nc2cc(C)c(C)cc21 | inactive
9 | Cn1c(=O)c2c(nc(Sc3ncnn3CC(=O)N3CCOCC3)n2C)n(C)c1=O | inactive
10 | CN1C(=O)c2cccc3c(N(C)C)ccc(c23)C1=O | inactive
11 | O=C1C(Br)=C(c2ccccc2)C(c2ccccc2)=C1c1ccccc1 | 39.8 µM (active)
12 | Cc1ccc(-c2cn3nc(C)c(C)nc3n2)cc1 | inactive
13 | COc1ccc(C2c3c(ncn(CCN4CCOCC4)c3=N)Oc3ccc4ccccc4c32)cc1OC (configuration not stated) | 14.1 µM (active)
14 | CCCNC(=O)c1ccc2c(O)c(O)c(-c3ccsc3)nc2c1 | inactive
15 | CCOCCCn1c(=N)c(C(=O)NC2CCCC2)cc2c(=O)n3cccc(C)c3nc21 | inactive
16 | CN(C)CCNC(=O)c1cccc(-c2cnc3c(NC=O)cc(-c4ccc(F)cc4)cn23)c1 | 35.5 µM (active)
17 | N=C1c2c(cc(O)n3c2nc2ccccc23)CN1CCN1CCOCC1 | inactive
18 | Cc1ccc(/N=c2\oc3cc(O)ccc3cc2C(N)=O)cc1 | inactive
19 | N#Cc1c(-c2ccccc2F)cc(C2CC2)nc1SCC(=O)c1cccs1 | inactive
20 | COc1ccccc1C(=O)Nc1nc2n(n1)C(c1ccc(F)cc1)C=C(c1ccc(Cl)cc1)N2 (configuration not stated) | inactive
21 | CCC(=O)NCCCc1nc2ccccc2n1Cc1ccccc1F | inactive
22 | CC(C)(C)c1ccc(C2=CC(c3ccccc3)n3ncnc3N2)cc1 (configuration not stated) | inactive
23 | COc1ccc(S(=O)(=O)N(C)C)cc1NC(=O)CCNC(=O)c1ccco1 | inactive
24 | c1ccc(COc2ccccc2CNC23CC4CC(CC(C4)C2)C3)cc1 | 20 µM (active)
25 | CC1CN(C(S)=Nc2ccc(Cl)cc2)CC(C)O1 (configuration not stated) | inactive
26 | COc1ccc(-c2csc(-c3cc4ccccc4oc3=N)n2)cc1 | inactive

Row | Compound | Potency
27 | COc1ccc(-c2cc(C(F)(F)F)nc(S(=O)(=O)CCCC(=O)Nc3cccc(O)c3)n2)cc1OC | 15 µM (active)
28 | Cc1ccc(S(=O)(=O)N2CCOCC2)cc1NC(=O)COC(=O)CNC(=O)c1ccc(C(C)(C)C)cc1 | inactive
29 | O=C(N/N=C\c1c(O)ccc2ccccc12)c1cncc(Br)c1 | inactive
30 | O=C(Nc1c(C(=O)c2ccc(F)cc2)oc2ccccc12)c1cc(-c2ccccc2)on1 | inactive
31 | CN(C)CC(CCC(CN(C)C)C(O)(c1ccccc1)c1ccccc1)C(O)(c1ccccc1)c1ccccc1 (configuration not stated) | 28.2 µM (active)
32 | CN(C)CCCN1C(=O)c2cccc3c(Br)ccc(c23)C1=O | inactive
33 | COc1ccc(C(=O)c2c(N)sc3c2CCN(C(=O)OC(C)(C)C)C3)cc1 | inactive
34 | O=C(O)c1cc([N+](=O)[O-])ccc1-c1ccc([N+](=O)[O-])cc1C(=O)O | inactive
35 | COC1=CC(=O)C(C2CC(=O)c3c(O)cc(O)cc3O2)=CC1=O (configuration not stated) | 33.6 µM (active)
36 | CC(C)(C)C(=O)/C=c1\s/c(=C\c2ccc(-c3ccc([N+](=O)[O-])cc3)o2)c(=O)n1CC(=O)NC(N)=O | inactive
37 | CCCCc1ccc(/C(C)=N/Nc2cc(N3CCOCC3)nc(C)n2)cc1 | inactive
38 | CCOC(=O)c1ccc(NC(=O)CC2C(=O)N(c3ccccc3)C(=O)N2Cc2ccc(C)cc2)cc1 (configuration not stated) | 22.4 µM (active)
39 | CCc1cc(=O)oc2c(C)c(O[C@@H]3O[C@H](CO)[C@@H](O)[C@H](O)[C@H]3O)ccc12 | inactive
40 | CS(=O)(=O)c1cnc2c(-c3ccsc3)cnn2c1N | inactive
41 | Cc1ccc(C2(c3ccc(C)cc3)CC2C(=O)Nc2ccc([N+](=O)[O-])cc2O)cc1 (configuration not stated) | 20 µM (active)
42 | CCN(CC)CCNC(=O)c1cc2c(-c3ccc(Cl)cc3)nn(C)c2s1 | 22.4 µM (active)
43 | CN1C(=O)/C(=C\c2ccc(N(C)C)cc2)OC1=S | inactive
44 | CCN(C(=O)COC(=O)CCS(=O)(=O)c1ccccc1)c1c(N)n(Cc2ccccc2)c(=O)[nH]c1=O | inactive
45 | CCCc1c(-c2ccc(Cl)cc2)ncn1Cc1ccccc1OC | 44.7 µM (active)
46 | O=C(O)COc1c(Cl)cc(/C=C2/NC(=O)NC2=O)cc1Br | inactive
47 | CCOc1ncccc1C(=O)NC(C)CCc1ccccc1 (configuration not stated) | inactive
48 | Cc1cccn2c(=O)c3cc(C(=O)NC4CCCC4)c(=N)n(Cc4ccc(F)cc4)c3nc12 | inactive
49 | CCCS(=O)(=O)c1c(S(=O)(=O)CCC)c2cc(-c3ccncc3)ccn2c1C(=O)OC | inactive
50 | O=C(CSc1nnc(-c2cccc(Br)c2)o1)N1CCNC1=O | inactive
51 | O=C(O)c1ccn2c(C(=O)c3ccc(Cl)cc3)c(-c3ccccc3)cc2c1 | inactive
52 | CCCCN1C(=O)c2ccc(C(=O)NC3(C)CCS(=O)(=O)C3)cc2C1=O (configuration not stated) | inactive
